# Test results from the supplement of paper PMC10849652.
# Targets with a hit are over-represented here; the source holds about 8,800 in all. About 0.5% of all pairs of compound and target were hits. Unmarked numbers belong to inactive results.
# Assays:
# Assay in all cases: log2 fold change, soluble protein after heating vs DMSO (PISA); higher = thermal stabilisation; K562 lysate, 10 uM; active = over 0.2 and 3.5 SD of the protein, either way, in both replicates (recomputed)
# alvocidib = compound: CN1CC[C@H](c2c(O)cc(O)c3c(=O)cc(-c4ccccc4Cl)oc23)[C@H](O)C1 [alvocidib]
# In short: (§1)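 Dounce homogenisation of K562 pellets in PBS pH 7.4 with 1 mM MgCl2 produced a crude extract, used at 1 mg/mL protein. Exposure to 10 μM compound lasted 30 min, and aliquots were then heated for 3 min across 48°C-58°C, pooled and brought to 0.5% NP-40 at 4°C. The supernatant after 21,000xg for 90 min was quantified by TMTpro 16plex LC-MS/MS with channel sums equalised. Duplicate values are given as log-two fold change in thermal stability relative to solvent controls.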
# Tubastatin A = compound: CN1CCc2c(c3ccccc3n2Cc2ccc(C(=O)NO)cc2)C1 [Tubastatin A]
# In short: as §1
# [1] = compound: CNC(=O)C1=CC=CC=C1NC2=NC(=NC=C2Cl)NC3=C(C=C(C=C3)N4CCOCC4)OC
# In short: as §1
# defactinib = compound: CNC(=O)c1ccc(Nc2ncc(C(F)(F)F)c(NCc3nccnc3N(C)S(C)(=O)=O)n2)cc1 [defactinib]
# In short: as §1
# [2] = compound: CNc1nc(-c2ccc3c(N)n[nH]c3c2)cc(N2C[C@@H](C(=O)NC3CCCCC3)CC[C@H]2C)n1
# In short: as §1
# encorafenib = compound: COC(=O)N[C@@H](C)CNc1nccc(-c2cn(C(C)C)nc2-c2cc(Cl)cc(NS(C)(=O)=O)c2F)n1 [encorafenib]
# In short: as §1
# [3] = compound: COC(=O)[C@H](CCSC)NC(=O)C1=C(C=C(C=C1)NC[C@H](CS)N)C2=CC=CC=C2
# In short: as §1
# alisertib = compound: COc1cc(Nc2ncc3c(n2)-c2ccc(Cl)cc2C(c2c(F)cccc2OC)=NC3)ccc1C(=O)O [alisertib]
# In short: as §1
# [4] = compound: COc1cc2nc(-c3cc(F)ccc3O)nc(N[C@@H]3CNC[C@H]3C(C)(C)O)c2cc1OC
# In short: as §1
# gefitinib = compound: COc1cc2ncnc(Nc3ccc(F)c(Cl)c3)c2cc1OCCCN1CCOCC1 [gefitinib]
# In short: as §1
# lapatinib = compound: CS(=O)(=O)CCNCc1ccc(-c2ccc3ncnc(Nc4ccc(OCc5cccc(F)c5)c(Cl)c4)c3c2)o1 [lapatinib]
# In short: as §1
# pictilisib = compound: CS(=O)(=O)N1CCN(Cc2cc3nc(-c4cccc5[nH]ncc45)nc(N4CCOCC4)c3s2)CC1 [pictilisib]
# In short: as §1
# crizotinib = compound: C[C@@H](Oc1cc(-c2cnn(C3CCNCC3)c2)cnc1N)c1c(Cl)ccc(F)c1Cl [crizotinib]
# In short: as §1
# [5] = compound: C[C@H](C1=CC=C(C=C1)C(=O)NC2=C3C=CNC3=NC=C2)N
# In short: as §1
# duvelisib = compound: C[C@H](Nc1ncnc2nc[nH]c12)c1cc2cccc(Cl)c2c(=O)n1-c1ccccc1 [duvelisib]
# In short: as §1
# gandotinib = compound: Cc1cc(Nc2cc(CN3CCOCC3)c3nc(C)c(Cc4ccc(Cl)cc4F)n3n2)n[nH]1 [gandotinib]
# In short: as §1
# tozasertib = compound: Cc1cc(Nc2cc(N3CCN(C)CC3)nc(Sc3ccc(NC(=O)C4CC4)cc3)n2)n[nH]1 [tozasertib]
# In short: as §1
# doramapimod = compound: Cc1ccc(-n2nc(C(C)(C)C)cc2NC(=O)Nc2ccc(OCCN3CCOCC3)c3ccccc23)cc1 [doramapimod]
# In short: as §1
# bafetinib = compound: Cc1ccc(NC(=O)c2ccc(CN3CC[C@H](N(C)C)C3)c(C(F)(F)F)c2)cc1Nc1nccc(-c2cncnc2)n1 [bafetinib]
# In short: as §1
# [6] = compound: Cc1cccc(CC(=O)N2CCc3c2ccc(-c2cn(C)c4ncnc(N)c24)c3F)n1
# In short: as §1
# Sequence of UniProt Q86XZ4 (Q86XZ4 whole entry, looked up): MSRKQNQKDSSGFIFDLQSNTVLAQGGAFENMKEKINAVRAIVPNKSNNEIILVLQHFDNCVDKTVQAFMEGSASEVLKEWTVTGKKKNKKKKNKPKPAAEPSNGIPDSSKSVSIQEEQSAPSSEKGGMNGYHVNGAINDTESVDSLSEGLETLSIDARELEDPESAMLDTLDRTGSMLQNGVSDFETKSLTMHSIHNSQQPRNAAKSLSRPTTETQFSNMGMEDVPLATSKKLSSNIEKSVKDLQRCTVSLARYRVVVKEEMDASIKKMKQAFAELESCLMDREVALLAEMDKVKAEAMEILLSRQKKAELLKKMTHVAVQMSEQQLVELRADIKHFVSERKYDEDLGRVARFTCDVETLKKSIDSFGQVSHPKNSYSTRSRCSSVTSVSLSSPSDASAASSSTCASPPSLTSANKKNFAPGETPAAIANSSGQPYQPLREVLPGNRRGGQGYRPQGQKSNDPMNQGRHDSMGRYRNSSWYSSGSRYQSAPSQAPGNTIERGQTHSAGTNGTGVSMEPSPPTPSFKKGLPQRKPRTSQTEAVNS
# Sequence of UniProt O43805 (O43805 whole entry, looked up): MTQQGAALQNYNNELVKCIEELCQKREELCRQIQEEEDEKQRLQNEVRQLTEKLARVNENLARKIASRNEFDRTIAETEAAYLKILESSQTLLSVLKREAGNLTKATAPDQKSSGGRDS
# Sequence of UniProt Q9BXS9 (Q9BXS9 whole entry, looked up): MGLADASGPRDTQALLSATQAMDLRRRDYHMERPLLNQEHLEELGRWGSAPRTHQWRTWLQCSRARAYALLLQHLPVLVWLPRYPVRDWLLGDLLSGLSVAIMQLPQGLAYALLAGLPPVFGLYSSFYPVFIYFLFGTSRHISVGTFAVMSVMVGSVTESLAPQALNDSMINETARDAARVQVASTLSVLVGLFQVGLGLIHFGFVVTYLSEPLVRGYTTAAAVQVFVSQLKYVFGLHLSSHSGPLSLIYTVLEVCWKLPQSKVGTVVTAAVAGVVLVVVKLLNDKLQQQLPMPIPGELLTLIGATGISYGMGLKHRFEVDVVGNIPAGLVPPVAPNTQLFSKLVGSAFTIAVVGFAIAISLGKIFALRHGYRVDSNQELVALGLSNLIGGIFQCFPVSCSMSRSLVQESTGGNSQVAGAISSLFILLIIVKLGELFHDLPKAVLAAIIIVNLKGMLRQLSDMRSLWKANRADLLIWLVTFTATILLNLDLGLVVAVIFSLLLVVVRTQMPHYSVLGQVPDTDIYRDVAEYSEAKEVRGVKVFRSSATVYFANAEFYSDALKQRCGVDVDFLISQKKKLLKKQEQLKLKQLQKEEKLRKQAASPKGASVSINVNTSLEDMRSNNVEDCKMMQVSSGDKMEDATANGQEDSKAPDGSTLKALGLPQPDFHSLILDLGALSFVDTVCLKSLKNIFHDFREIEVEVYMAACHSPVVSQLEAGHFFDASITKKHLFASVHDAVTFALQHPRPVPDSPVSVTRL
# Sequence of UniProt P19623 (P19623 whole entry, looked up): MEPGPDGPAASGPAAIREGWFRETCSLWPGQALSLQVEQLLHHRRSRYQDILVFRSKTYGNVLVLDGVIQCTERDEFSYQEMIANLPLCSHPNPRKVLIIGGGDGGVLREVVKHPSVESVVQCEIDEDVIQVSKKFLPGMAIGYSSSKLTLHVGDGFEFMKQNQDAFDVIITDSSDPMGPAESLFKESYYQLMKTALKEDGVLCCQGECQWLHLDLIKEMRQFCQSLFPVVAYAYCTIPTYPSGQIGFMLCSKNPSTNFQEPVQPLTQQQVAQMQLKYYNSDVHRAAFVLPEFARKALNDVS
# Sequence of UniProt Q9HBR0 (Q9HBR0 whole entry, looked up): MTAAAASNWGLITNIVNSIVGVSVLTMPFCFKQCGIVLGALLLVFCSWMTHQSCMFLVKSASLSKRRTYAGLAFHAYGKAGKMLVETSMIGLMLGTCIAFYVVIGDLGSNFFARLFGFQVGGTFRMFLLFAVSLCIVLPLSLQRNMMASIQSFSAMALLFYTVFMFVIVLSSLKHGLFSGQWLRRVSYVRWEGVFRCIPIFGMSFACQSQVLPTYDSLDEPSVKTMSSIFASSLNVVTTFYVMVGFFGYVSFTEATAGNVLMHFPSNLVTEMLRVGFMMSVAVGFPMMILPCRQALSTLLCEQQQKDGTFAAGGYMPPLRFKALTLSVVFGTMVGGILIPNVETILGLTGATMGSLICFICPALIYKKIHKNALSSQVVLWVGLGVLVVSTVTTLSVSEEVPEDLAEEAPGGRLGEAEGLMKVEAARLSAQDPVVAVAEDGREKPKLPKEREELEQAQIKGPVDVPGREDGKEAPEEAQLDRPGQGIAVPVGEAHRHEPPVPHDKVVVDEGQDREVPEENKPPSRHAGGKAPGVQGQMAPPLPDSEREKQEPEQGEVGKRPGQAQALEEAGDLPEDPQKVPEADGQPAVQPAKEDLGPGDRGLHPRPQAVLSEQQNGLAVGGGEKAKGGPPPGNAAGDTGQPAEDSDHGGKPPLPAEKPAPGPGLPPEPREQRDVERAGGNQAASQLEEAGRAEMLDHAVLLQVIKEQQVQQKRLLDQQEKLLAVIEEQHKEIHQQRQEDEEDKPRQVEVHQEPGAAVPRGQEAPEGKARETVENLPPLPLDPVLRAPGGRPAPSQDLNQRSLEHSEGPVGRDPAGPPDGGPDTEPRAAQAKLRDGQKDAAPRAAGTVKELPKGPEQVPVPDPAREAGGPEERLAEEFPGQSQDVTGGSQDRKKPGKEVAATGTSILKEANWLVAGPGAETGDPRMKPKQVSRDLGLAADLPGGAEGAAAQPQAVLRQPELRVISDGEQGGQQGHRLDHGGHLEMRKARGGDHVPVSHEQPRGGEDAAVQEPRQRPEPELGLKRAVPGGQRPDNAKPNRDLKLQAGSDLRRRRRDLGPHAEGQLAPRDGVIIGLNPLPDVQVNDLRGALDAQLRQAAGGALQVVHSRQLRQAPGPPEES
# Sequence of UniProt P35270 (P35270 whole entry, looked up): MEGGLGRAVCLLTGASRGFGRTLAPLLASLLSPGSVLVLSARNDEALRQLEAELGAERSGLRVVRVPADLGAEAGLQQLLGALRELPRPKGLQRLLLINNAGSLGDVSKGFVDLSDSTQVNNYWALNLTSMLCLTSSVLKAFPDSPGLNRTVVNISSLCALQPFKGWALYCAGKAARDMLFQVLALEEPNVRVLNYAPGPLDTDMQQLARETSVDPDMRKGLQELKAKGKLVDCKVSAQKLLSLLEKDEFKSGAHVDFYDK
# Sequence of UniProt P62306 (P62306 whole entry, looked up): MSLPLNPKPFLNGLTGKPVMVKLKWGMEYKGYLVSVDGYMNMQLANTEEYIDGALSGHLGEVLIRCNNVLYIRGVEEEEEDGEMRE
# Sequence of UniProt Q8NB90 (Q8NB90 whole entry, looked up): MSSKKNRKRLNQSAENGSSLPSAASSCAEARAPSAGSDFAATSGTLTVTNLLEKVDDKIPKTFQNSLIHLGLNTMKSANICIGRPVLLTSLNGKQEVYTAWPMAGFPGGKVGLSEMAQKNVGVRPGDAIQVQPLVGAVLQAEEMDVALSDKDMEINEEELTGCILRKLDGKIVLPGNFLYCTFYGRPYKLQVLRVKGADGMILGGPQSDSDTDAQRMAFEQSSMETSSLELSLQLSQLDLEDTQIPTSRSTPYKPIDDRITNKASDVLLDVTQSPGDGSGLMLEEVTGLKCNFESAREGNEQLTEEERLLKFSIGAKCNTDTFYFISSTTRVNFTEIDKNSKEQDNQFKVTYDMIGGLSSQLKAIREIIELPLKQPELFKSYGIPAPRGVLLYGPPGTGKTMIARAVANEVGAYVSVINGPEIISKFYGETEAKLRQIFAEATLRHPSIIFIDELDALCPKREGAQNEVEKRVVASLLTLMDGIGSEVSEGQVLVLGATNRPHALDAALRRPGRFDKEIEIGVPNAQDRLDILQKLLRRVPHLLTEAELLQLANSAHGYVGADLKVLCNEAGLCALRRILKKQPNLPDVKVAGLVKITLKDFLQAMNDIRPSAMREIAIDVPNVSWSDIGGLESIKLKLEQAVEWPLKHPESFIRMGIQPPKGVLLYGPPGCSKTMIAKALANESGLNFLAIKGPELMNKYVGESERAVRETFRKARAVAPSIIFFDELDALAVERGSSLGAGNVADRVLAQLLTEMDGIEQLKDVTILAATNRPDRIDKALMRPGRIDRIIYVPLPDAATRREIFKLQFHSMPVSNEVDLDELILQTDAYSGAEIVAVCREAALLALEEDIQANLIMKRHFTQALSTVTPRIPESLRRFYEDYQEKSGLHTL
# Sequence of UniProt Q9BVQ7 (Q9BVQ7 whole entry, looked up): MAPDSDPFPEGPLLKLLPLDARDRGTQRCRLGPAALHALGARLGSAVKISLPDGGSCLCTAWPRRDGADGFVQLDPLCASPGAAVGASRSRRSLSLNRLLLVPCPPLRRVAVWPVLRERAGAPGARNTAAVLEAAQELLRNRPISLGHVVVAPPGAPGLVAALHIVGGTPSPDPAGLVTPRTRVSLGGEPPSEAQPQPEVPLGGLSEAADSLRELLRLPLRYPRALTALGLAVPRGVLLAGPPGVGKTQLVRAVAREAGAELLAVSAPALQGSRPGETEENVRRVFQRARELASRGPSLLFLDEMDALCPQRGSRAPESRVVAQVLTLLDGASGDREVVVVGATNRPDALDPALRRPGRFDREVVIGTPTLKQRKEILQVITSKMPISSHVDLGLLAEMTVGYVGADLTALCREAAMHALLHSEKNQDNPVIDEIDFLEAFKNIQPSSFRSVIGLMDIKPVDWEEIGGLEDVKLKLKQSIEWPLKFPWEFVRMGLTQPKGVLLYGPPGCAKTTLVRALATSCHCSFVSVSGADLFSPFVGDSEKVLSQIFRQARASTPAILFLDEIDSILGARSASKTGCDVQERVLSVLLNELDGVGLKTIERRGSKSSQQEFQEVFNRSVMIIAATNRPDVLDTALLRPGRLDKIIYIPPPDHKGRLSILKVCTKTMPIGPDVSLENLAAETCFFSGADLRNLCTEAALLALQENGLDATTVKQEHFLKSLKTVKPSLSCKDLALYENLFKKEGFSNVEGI
Target,log2 fold change (alvocidib),log2 fold change (Tubastatin A),log2 fold change [1],log2 fold change (defactinib),log2 fold change [2],log2 fold change (encorafenib),log2 fold change [3],log2 fold change (alisertib),log2 fold change [4],log2 fold change (gefitinib),log2 fold change (lapatinib),log2 fold change (pictilisib),log2 fold change (crizotinib),log2 fold change [5],log2 fold change (duvelisib),log2 fold change (gandotinib),log2 fold change (tozasertib),log2 fold change (doramapimod),log2 fold change (bafetinib),log2 fold change [6]
SPR (UniProt P35270),0.164,-0.1,0.071,0.019,0.01,-0.097,0.22,0.163,-0.017,-0.013,-0.015,0.472 (active),0.276,-0.029,-0.059,0.467 (active),0.025,-0.06,-0.09,-0.117
TARBP2 (UniProt Q15633),0.016,-0.147,0.038,0.017,-0.026,0.037,0.072,-0.039,0.008,-0.01,0.035,-0.098,-0.092,0.001,0.07,-0.08,-0.057,0.028,-0.028,0.022
SOAT1 (UniProt P35610),-0.033,0.086,0.036,-0.022,-0.002,0.065,0.123,-0.014,-0.076,0.047,0.027,-0.004,-0.022,-0.079,-0.016,0.005,0.009,0.157,0.029,0.141
SUZ12 (UniProt Q15022),-0.004,-0.012,0.009,0.049,0.027,0,0.101,-0.057,-0.062,0.062,0.015,0.043,-0.021,0.048,-0.016,0.027,0.006,0,-0.113,0.009
STK39 (UniProt Q9UEW8),0.011,-0.128,-0.015,0,-0.026,-0.021,0.164,-0.055,0.02,0.028,0.011,-0.038,-0.063,-0.012,0.087,-0.044,0.021,0.032,-0.03,0.057
STAU1 (UniProt O95793),0.062,-0.06,0.051,0.027,-0.04,0.078,-0.009,0.072,-0.007,0.012,-0.018,0.03,0.005,0.27 (active),0.019,-0.086,0.014,0.056,-0.089,-0.062
SLC26A6 (UniProt Q9BXS9),-0.095,-0.05,-0.004,0.055,0.086,-0.016,-0.111,0.06,-0.056,-0.022,-0.009,0.05,-0.023,0.016,0.067,0.051,0.047,-0.003,-0.003,0.118
SPATS2 (UniProt Q86XZ4),0.039,-0.075,0.019,0.353,0.036,0.066,-0.195,-0.015,-0.047,0,0.027,-0.119,0.09,-0.016,0.048,0.145,-0.062,-0.126,-0.206,-0.164
SNRPF (UniProt P62306),-0.119,-0.028,-0.02,0.014,-0.034,0.021,0.014,-0.03,0.022,0.084,0.021,-0.029,-0.077,-0.237,0.076,0.21,-0.016,0.026,0.05,0.218
SPATA5 (UniProt Q8NB90),0.033,-0.101,0.007,0.029,0.085,0.04,0.008,0.025,0.004,-0.024,-0.017,-0.009,-0.046,-0.027,-0.015,-0.13,0.02,-0.017,-0.05,0.034
SLC38A10 (UniProt Q9HBR0),-0.036,0.074,-0.015,0.023,0.04,0.037,-0.06,-0.032,0.032,-0.046,0.006,-0.069,0.009,-0.136,0.018,0.068,-0.061,-0.087,-0.044,0.091
SPATA5L1 (UniProt Q9BVQ7),0.022,-0.16,0.019,0.036,0.23,0,-0.061,0.024,-0.052,-0.013,-0.017,0.011,-0.107,0.016,0.001,-0.076,0.013,-0.035,-0.001,0.049
SSNA1 (UniProt O43805),0.016,0.038,0.043,-0.036,0.109,0.023,-0.115,0.027,-0.014,0.013,0.012,-0.015,0.138,0.003,-0.038,0.061,0.045,0.019,-0.014,-0.034
SRM (UniProt P19623),0.008,-0.014,-0.014,-0.03,-0.03,-0.011,0.083,-0.03,0.016,0.011,-0.015,-0.013,-0.048,-0.032,0.716 (active),-0.036,0.01,-0.017,-0.009,-0.033
SND1 (UniProt Q7KZF4),0.009,-0.121,0.015,0.019,-0.019,-0.019,0.195,0.026,-0.004,-0.017,-0.008,-0.012,-0.034,0.077,0.008,-0.108,0,0.034,-0.028,-0.009
SMG5 (UniProt Q9UPR3),0.086,-0.075,0.014,0.04,-0.037,0.067,0.058,0.04,0.004,0.028,-0.038,0.057,-0.007,0.01,-0.006,-0.003,0.019,-0.131,-0.035,-0.007
